According to PubChem BioAssay AID1159580 (chemical genetic matrix, 2015):
Among all 5,500 compounds or so, about 2,000 (36%) were called active. About 18% were inconclusive and are not listed. Cut-off read from the data, not from the text of the source: active = normalized growth mostly below about 0.91 (no sharp cut-off); inconclusive = no clear call, values can overlap the other calls; inactive = mostly above about 0.92. Some of the results follow.

Assay: chemical genetic growth profiling, strain panel (AID 1159580);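 note: tested at 20 µM; growth read once vehicle control cultures reached saturation at 30 °C; 1 = growth at the plate median or of vehicle wells; lower values mean less growth of the strain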
Details: S. cerevisiae deletion strains, growth OD
[1] = locus YAR019C, strain CDC15, active compounds read low
[2] = locus YBL105C, strain PKC1, active compounds read low
[3] = locus YBR135W, strain CKS1, active compounds read low
[4] = locus YBR136W, strain MEC1, active compounds read low
[5] = locus YBR160W, strain CDC28, active compounds read low
[6] = locus YDL017W, strain CDC7, active compounds read low
[7] = locus YDL028C, strain MPS1, active compounds read low
[8] = locus YDL101C, strain DUN1, active compounds read low
[9] = locus YDL108W, strain KIN28, active compounds read low
[10] = locus YDL132W, strain cdc53, active compounds read low
[11] = locus YDL214C, strain PRR2, active compounds read low
[12] = locus YDR052C, strain DBF4, active compounds read low
[13] = locus YDR054C, strain cdc34, active compounds read low
[14] = locus YDR226W, strain ADK1, active compounds read low
[15] = locus YDR477W, strain SNF1, active compounds read low
[16] = locus YER123W, strain YCK3, active compounds read low
[17] = locus YER133W, strain GLC7, active compounds read low
[18] = locus YFL009W, strain cdc4, active compounds read low
[19] = locus YFL029C, strain CAK1, active compounds read low
[20] = locus YFR003C, strain YPI1, active compounds read low
[21] = locus YFR019W, strain FAB1, active compounds read low
[22] = locus YFR028C, strain CDC14, active compounds read low
[23] = locus YGR040W, strain KSS1, active compounds read low
[24] = locus YGR052W, strain FMP48, active compounds read low
[25] = locus YGR092W, strain DBF2, active compounds read low
[26] = locus YHR030C, strain SLT2, active compounds read low
[27] = locus YHR079C, strain IRE1, active compounds read low
[28] = locus YHR082C, strain KSP1, active compounds read low
[29] = locus YHR205W, strain SCH9, active compounds read low
[30] = locus YIL147C, strain SLN1, active compounds read low
[31] = locus YJL095W, strain BCK1, active compounds read low
[32] = locus YJL128C, strain PBS2, active compounds read low
[33] = locus YJL157C, strain FAR1, active compounds read low
[34] = locus YJR016C, strain ILV3, active compounds read low
[35] = locus YJR066W, strain TOR1 (second series), active compounds read low
[36] = locus YJR066W, strain TOR1, active compounds read low
[37] = locus YKL048C, strain ELM1, active compounds read low
[38] = locus YKL067W, strain YNK1, active compounds read low
[39] = locus YKL101W, strain HSL1, active compounds read low
[40] = locus YKL193C, strain SDS22, active compounds read low
[41] = locus YKL203C, strain TOR2, active compounds read low
[42] = locus YLR113W, strain HOG1, active compounds read low
[43] = locus YLR133W, strain CKI1, active compounds read low
[44] = locus YLR403W, strain SFP1, active compounds read low
[45] = locus YML070W, strain DAK1, active compounds read low
[46] = locus YMR001C, strain CDC5, active compounds read low
[47] = locus YMR205C, strain PFK2 (second series), active compounds read low
[48] = locus YMR277W, strain FCP1, active compounds read low
[49] = locus YNL006W, strain LST8, active compounds read low
[50] = locus YNL020C, strain ARK1, active compounds read low
[51] = locus YNL161W, strain CBK1, active compounds read low
[52] = locus YNL183C, strain NPR1, active compounds read low
[53] = locus YNL207W, strain RIO2, active compounds read low
[54] = locus YNL222W, strain SSU72, active compounds read low
[55] = locus YNL307C, strain MCK1 (second series), active compounds read low
[56] = locus YOL078W, strain AVO1, active compounds read low
[57] = locus YOL136C, strain PFK27, active compounds read low
[58] = locus YOR061W, strain CKA2, active compounds read low
[59] = locus YOR119C, strain RIO1, active compounds read low
[60] = locus YOR231W, strain MKK1, active compounds read low
[61] = locus YOR329C, strain SCD5, active compounds read low
[62] = locus YPL031C, strain PHO85, active compounds read low
[63] = locus YPL153C, strain RAD53, active compounds read low
[64] = locus YPL204W, strain HRR25, active compounds read low
[65] = locus YPL209C, strain IPL1, active compounds read low
[66] = locus YPL256C, strain CLN2, active compounds read low
[67] = locus YPR025C, strain CCL1, active compounds read low
[68] = locus YPR106W, strain ISR1, active compounds read low
[69] = locus YPR111W, strain DBF20, active compounds read low
[70] = strain NNK1, active compounds read low
[71] = strain TSCII, active compounds read low

Measured: normalized growth

O=C(Nc1cc(Cl)cc(Cl)c1)Nc1cc(-c2cccs2)[nH]n1
active: [21] 0.759 | [26] 0.459 | [42] 0.825 | [66] 0.755
inactive: [1] 0.957 | [2] 0.97 | [3] 0.958 | [4] 0.972 | [5] 0.959 | [6] 0.971 | [7] 0.964 | [8] 0.972 | [9] 0.97 | [10] 0.949 | [11] 0.826 | [12] 0.978 | [13] 0.95 | [14] 0.973 | [15] 0.85 | [16] 0.712 | [17] 0.864 | [18] 0.956 | [19] 0.956 | [20] 0.964 | [22] 0.967 | [23] 0.816 | [24] 0.916 | [25] 0.686 | [27] 0.734 | [28] 0.733 | [29] 0.796 | [30] 0.967 | [31] 0.739 | [32] 0.982 | [33] 0.849 | [34] 0.948 | [35] 0.8 | [36] 0.762 | [37] 0.89 | [38] 0.854 | [39] 0.861 | [40] 0.958 | [41] 0.872 | [43] 0.851 | [44] 0.806 | [45] 0.815 | [46] 0.965 | [47] 0.88 | [48] 0.959 | [49] 0.955 | [50] 0.854 | [51] 0.959 | [52] 0.772 | [53] 0.949 | [54] 0.957 | [55] 0.744 | [56] 0.954 | [57] 0.763 | [58] 0.891 | [59] 0.906 | [60] 0.817 | [61] 0.962 | [62] 0.791 | [63] 0.739 | [64] 0.669 | [65] 0.958 | [67] 0.963 | [68] 0.953 | [69] 0.947 | [70] 0.948 | [71] 0.961

O=C(Nc1cc(Cl)cc(Cl)c1)Nc1cc(-c2ccco2)[nH]n1
inactive: [2] 0.935 | [3] 0.929 | [4] 0.935 | [5] 0.942 | [6] 0.95 | [7] 0.937 | [9] 0.938 | [12] 0.945 | [14] 0.94 | [20] 0.94 | [22] 0.935 | [30] 0.934 | [32] 0.944 | [34] 0.928 | [46] 0.935 | [51] 0.948 | [53] 0.894 | [54] 0.923 | [61] 0.951 | [65] 0.941 | [67] 0.93 | [68] 0.943 | [69] 0.944 | [70] 0.913
active: [10] 0.608 | [11] 0.293 | [13] 0.566 | [15] 0.294 | [16] 0.15 | [17] 0.269 | [19] 0.616 | [21] 0.147 | [23] 0.288 | [24] 0.23 | [25] 0.128 | [26] 0.103 | [27] 0.119 | [28] 0.209 | [29] 0.287 | [31] 0.112 | [33] 0.257 | [35] 0.129 | [36] 0.142 | [37] 0.454 | [38] 0.316 | [39] 0.38 | [41] 0.253 | [42] 0.146 | [43] 0.295 | [44] 0.229 | [45] 0.181 | [47] 0.496 | [48] 0.777 | [49] 0.839 | [50] 0.3 | [52] 0.169 | [55] 0.202 | [57] 0.166 | [58] 0.322 | [59] 0.245 | [60] 0.115 | [62] 0.204 | [63] 0.145 | [64] 0.163 | [66] 0.14

S=C(Nc1cc(-c2cccs2)[nH]n1)Nc1ccccc1Cl
inactive: [1] 0.93 | [2] 0.938 | [3] 0.934 | [4] 0.934 | [5] 0.943 | [6] 0.938 | [7] 0.932 | [8] 0.945 | [9] 0.938 | [10] 0.955 | [11] 0.825 | [12] 0.942 | [13] 0.916 | [14] 0.939 | [15] 0.816 | [16] 0.755 | [17] 0.809 | [18] 0.929 | [19] 0.925 | [20] 0.934 | [21] 0.859 | [22] 0.932 | [23] 0.819 | [24] 0.908 | [25] 0.796 | [27] 0.842 | [28] 0.821 | [29] 0.813 | [30] 0.93 | [31] 0.748 | [32] 0.908 | [33] 0.836 | [34] 0.935 | [35] 0.778 | [36] 0.773 | [37] 0.885 | [38] 0.835 | [39] 0.891 | [40] 0.917 | [41] 0.866 | [43] 0.858 | [44] 0.827 | [45] 0.834 | [46] 0.927 | [47] 0.877 | [48] 0.93 | [49] 0.937 | [50] 0.837 | [51] 0.938 | [52] 0.803 | [53] 0.913 | [54] 0.939 | [55] 0.746 | [56] 0.932 | [57] 0.859 | [58] 0.859 | [59] 0.88 | [60] 0.829 | [61] 0.935 | [62] 0.8 | [63] 0.804 | [64] 0.791 | [65] 0.942 | [67] 0.936 | [68] 0.932 | [69] 0.942 | [70] 0.94 | [71] 0.936
active: [26] 0.616 | [42] 0.739 | [66] 0.72
